# Assay outcomes: PubChem, NMMLSC
# BoNT-F LC inh: inhibitors of Botulinum neurotoxin F light chain protease | AID 588497 | inhibition, % at 10 µM | Multiplex microsphere protease cleavage assay, flow cytometry | actives 0.22% (n = 360,000); in the data active = inhibition above about 35%, passing the limit was not always enough; inconclusive = no clear call, values can overlap the other calls; note: plate controls were buffer without enzyme for full effect and enzyme alone for no effect
# BoNT-A LC inh2: inhibitors of Botulinum neurotoxin A light chain protease. multiplex microsphere protease substrate cleavage, flow cytometry. AID 588499. actives 0.17% (n = 360,000). inhibition, % at 10 µM; note: plate controls were buffer without enzyme for full effect and enzyme alone for no effect
# Anthrax LF prot: anthrax lethal factor protease inhibition; P15917; multiplex microsphere protease cleavage assay, LF; inhibition, % at 10 µM; actives 0.12% (n = 360,000); AID 588501; note: plate controls were buffer without enzyme for full effect and enzyme alone for no effect
# Autofluor counter: counter-screen for toxin protease inhibitors: compound fluorescence; compound autofluorescence counterscreen, microsphere flow cytometry; stronger effect = higher value; actives 3.1% (n = 360,000); AID 624483; fluorescence intensity (no concentration beside the values); in the data active = fluorescence intensity above about 16000; inconclusive = no clear call, values can overlap the other calls
# * hit, by the source's call; u = inconclusive. Compounds with a hit are over-represented: about 3.5% of the library has one in this group of screens. Cut-off read from the data, not from the text of the source, unless noted: active = inhibition above about 30%; inconclusive = no clear call, values can overlap the other calls; inactive = below that.
SMILES,BoNT-F LC inh,BoNT-A LC inh2,Anthrax LF prot,Autofluor counter
CN(Cc1ccccc1)C(=O)COc1cc(Cl)ccc1Cl,-2,1,-11,3891
CCC1(C)Cc2ccccc2-c2nc(NCCO)n(-c3ccccc3)c(=O)c21 (stereo not drawn),-5,0,-5,16333*
O=C(O)c1ccccc1Nc1ccccc1,-6,-1,3,5960
CCOC(=O)N1CCN(C(=O)c2cc3n(n2)C(C(F)(F)F)CC(c2ccc4c(c2)OCO4)N3)CC1 (stereo not drawn),-10,-2,-6,u
COC(=O)c1cc(OC)c(OC)cc1NC(=O)CN1C(=O)c2ccccc2C1=O,-6,-1,-13,5556
Cn1c(CN2CCCCC2)nc2cc(NC(=O)c3ccc(Cl)cc3)ccc21,5,5,2,20694*
Cc1ccc(S(=O)(=O)N(CC(=O)N2CCN(c3ccccc3F)CC2)C2CCCCC2)cc1,-3,-1,-1,20732*
Cc1nc(N2CCOCC2)c(C#N)c2c1COC(C)(C)C2,-2,-2,-2,20542*
O=C(N=Nc1c(O)[nH]c2ccc(Br)cc12)c1ccccc1-n1cccc1,-8,-3,-7,24096*
CC(=O)N(Cc1cc2cc(C)c(C)cc2n2nnnc12)CC1COCCO1 (stereo not drawn),2,2,-1,22636*
COc1cccc(NC(=O)CN(C2=NC3CS(=O)(=O)CC3S2)c2cccc(C)c2)c1 (stereo not drawn),-3,0,2,6226
CC(C)CN(C(=O)CSc1nc(N)cc(N)n1)C1CCS(=O)(=O)C1 (stereo not drawn),-2,0,-5,3788
O=C(c1ccccc1NS(=O)(=O)c1ccc(Br)cc1)N1CCOCC1,1,-2,-1,5763
O=C(c1ccccc1Cl)N1CCc2ccccc2C1,-7,-5,-2,17580*
CCCCNC(=O)CN1C(=O)C(CC)Oc2ccc(Cl)cc21 (stereo not drawn),13,1,5,7447
Cc1ccccc1NC(=O)c1cccc(N2C(=O)C3C4CCC(C4)C3C2=O)c1 (stereo not drawn),-5,u,-1,23697*
CCOC(=O)C1CCN(C(=O)CN(c2ccc3c(c2)OCCO3)S(C)(=O)=O)CC1,0,-1,-10,22882*
COC(=O)c1cc(NC(=O)C2COc3ccccc3O2)ccc1Cl (stereo not drawn),2,2,-1,21646*
COc1cc(/C=C2\C(=N)N3N=C(C)SC3=NC2=O)cc(OC)c1OCCOc1ccccc1C,55*,2,-5,3860
Cc1cccc(CN2CCN(CC(=O)O)C2=O)c1,-2,-1,-2,19589*
C=CCn1c(N2C(=O)CC(Cc3ccccc3)C2=O)nc2ccccc21 (stereo not drawn),-2,-1,-2,22688*
CN1CCN(C(=O)C(=O)c2cn(CC(=O)N3CCCCCC3)c3ccccc23)CC1,12,10,36*,4647
C=CCOc1ccc(CC2C(=O)N(C)C(=O)N(C)C2=O)cc1,0,0,5,8987
CC1=CC(=O)N(c2cccc(C(F)(F)F)c2)C1c1ccc(Cl)cc1 (stereo not drawn),-1,1,-2,23466*
CC1CCN(C(=O)Cn2c(=O)n(CCCC(=O)NCc3ccco3)c(=O)c3sccc32)CC1,-13,-1,9,3601
SMILES,BoNT-F LC inh,BoNT-A LC inh2,Anthrax LF prot,Autofluor counter
O=C(NC1=NCCS1)c1cc2ccccc2o1,-5,-1,-6,20997*
Brc1cccc(-c2nnc3sc(CN4CCC5(CC4)OCCO5)cn23)c1,-3,-4,-6,24422*
CCn1c(=O)[nH]c(=O)c2c(N)c(C(=O)c3cc(F)ccc3F)sc21,-2,1,-2,5646
COc1cc(-c2noc(CCCC(=O)Nc3ccc(C(N)=O)cc3)n2)cc(OC)c1OC,-4,0,3,5575
Cc1noc(C)c1C(=O)OCC(=O)NCCC1=CCCCC1,-36,-1,-13,4133
CC(=O)c1ccc(NC(=O)CCC(=O)OCC(F)(F)C(F)F)cc1,-2,u,1,20248*
O=C(CN1CCc2ccccc2C1)N1CCN(S(=O)(=O)c2ccccc2)CC1,-2,1,-12,u
Cn1c(SCC(=O)N2CCOCC2)nnc1-c1ccco1,-6,-1,-1,6030
COC(=O)C1=C(C)NC(=O)NC1c1ccccc1 (stereo not drawn),-3,-2,-3,23564*
CCS(=O)(=O)Nc1ccc(C2=NN(C(=O)c3ccco3)C(c3cccc(F)c3)C2)cc1 (stereo not drawn),-5,0,0,2506
Cc1ccc(C(=O)N2CCOCC2)cc1S(=O)(=O)N1CCOCC1,-8,-1,-2,5328
Cc1cccc(C)c1NC(=O)CS(=O)CC(=O)Nc1ccc(N2CCOCC2)cc1 (stereo not drawn),-1,-1,-5,4312
COCc1nnc(NC(=O)c2cc(Cl)ccc2OC)s1,-5,-2,-1,23665*
COc1cc(Br)cc(CN2CCN(c3ncccn3)CC2)c1O,-21,-4,-5,4172
Cc1ccc(CNc2oc(COc3ccccc3Cl)nc2C#N)cc1,-12,-1,-4,2314
CCCCN(C1CCS(=O)(=O)C1)S(=O)(=O)c1ccc(OC)c(OC)c1 (stereo not drawn),5,7,1,u
CC1CCCCN1S(=O)(=O)c1ccc(NC(=O)CSc2nnnn2C)cc1 (stereo not drawn),1,u,0,21890*
COc1ccc(CN(C)C(=O)c2ccc3c(=O)n4c(nc3c2)CCC4)c(OC)c1,-3,1,u,6316
CC(C)[C@H](N)c1nnc(SCC(=O)c2ccc(Cl)cc2)o1,-9,-1,-6,8019
COc1ccc(N2CC(C(=O)NCCc3ccc(OC)c(OC)c3)CC2=O)cc1 (stereo not drawn),-5,0,-4,22233*
Cc1ccc(C2CC(=O)N3CN(Cc4ccco4)CSC3=C2C#N)cc1 (stereo not drawn),-2,0,-2,20926*
CCN1CCN(S(=O)(=O)c2cc3c(cc2Cl)NC(=O)CO3)CC1,-2,0,9,5785
Nc1nnc(CCCCCc2nnc(N)s2)s1,4,0,0,4328
COc1ccc(C(=O)/C=C/Nc2cccc(O)c2)cc1,1,u,-12,20620*
CC1(C)CC(=O)C(C=NCCN2CCN(C(=S)Nc3ccc(F)cc3)CC2)=C(O)C1,-5,u,-6,16455*
SMILES,BoNT-F LC inh,BoNT-A LC inh2,Anthrax LF prot,Autofluor counter
CCOC(=O)C1CCCN(C(=S)Nc2ccc(Nc3ccccc3)cc2)C1 (stereo not drawn),-7,0,1,3346
CCOC(=O)N1CCC(NC(=O)c2cc(C)c3c(C)nn(-c4ccccc4)c3n2)CC1,7,4,-8,19067*
Cc1ccc(C(=O)COC(=O)C2C3C=CC(C3)C2C(=O)OCC(=O)c2ccc(C)c(C)c2)cc1C (stereo not drawn),-4,u,-10,22921*
Cc1occc1C(=O)N/N=C/c1c[nH]c2ccccc12,-5,-1,-8,22938*
CC(C)CCOc1cccc(OCC(=O)Nc2ccncc2)c1,-7,-1,-4,5563
COc1cc(/C=C/[N+](=O)[O-])ccc1OC(=O)/C=C/c1ccc(F)cc1,u,0,7,3220
CC1CCN(C(=O)CCc2nc3cc(S(=O)(=O)N(C)C)ccc3n2C)CC1,-4,u,1,20932*
COCCC(=O)N1CCC(Oc2ccc(C(=O)NCCc3ccccn3)cc2)CC1,-2,0,-4,5806
CC(=O)Nc1cccc(OCCCNS(=O)(=O)c2ccc(C#N)cc2)c1,12,-3,0,5910
O=C(O)c1cccc(Nc2nc(-c3cc4ccccc4oc3=O)cs2)c1,10,-3,-11,4300
COc1ccc2c(c1)C1NC(=S)NC(C)(O2)C1C(=O)Nc1ccc(C)cc1C (stereo not drawn),40*,4,1,2082
